The sample as a whole holds a higher share of the strongest signals than the screen did.
Key:
Assay in all cases: glycan array binding signal (z-score within array); higher = stronger binding
Conditions in all cases: glycan notation: IUPAC condensed, linker removed
[1] = molecular target: Fuc(a1-2)Gal(b1-3)GalNAc(b1-3)Gal
Method in brief: (§1)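 Glycan array data were curated from 3228 arrays in the Consortium for Functional Glycomics database and kept only where the protein sequence was available. Glycan names were converted to IUPAC-condensed notation, and columns mapping to the same glycan were averaged. The binding signal is a within-array Z-score, averaged across arrays of the same protein sequence at different concentrations or buffers and across linkers. Negative Z-scores can be read as non-binding.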

Fuc(a1-2)Gal(b1-4)Glc = molecular target: Fuc(a1-2)Gal(b1-4)Glc
Method in brief: as §1

[2] = molecular target: Fuc(a1-2)Gal(b1-4)GlcNAc(b1-3)GalNAc
Method in brief: as §1

[3] = molecular target: Fuc(a1-2)Gal(b1-4)GlcNAc(b1-6)GalNAc
Method in brief: as §1

[4] = molecular target: Fuc(a1-2)Gal6S(b1-3)GlcNAc6S
Method in brief: as §1

[5] = molecular target: Fuc(a1-2)[Gal(a1-3)]Gal(b1-4)GlcNAc
Method in brief: as §1

[6] = molecular target: Fuc(a1-2)[Gal(a1-3)]Gal(b1-4)GlcNAc(b1-2)Man(a1-3)[Fuc(a1-2)[Gal(a1-3)]Gal(b1-4)GlcNAc(b1-2)Man(a1-6)]Man(b1-4)GlcNAc(b1-4)[Fuc(a1-6)]GlcNAc
Method in brief: as §1

[7] = molecular target: Fuc(a1-2)[GalNAc(a1-3)]Gal(b1-3)GalNAc(a1-3)[Fuc(a1-2)]Gal(b1-4)GlcNAc
Method in brief: as §1

[8] = molecular target: Fuc(a1-2)[GalNAc(a1-3)]Gal(b1-3)GlcNAc(b1-2)Man(a1-3)[Fuc(a1-2)[GalNAc(a1-3)]Gal(b1-3)GlcNAc(b1-2)Man(a1-6)]Man(b1-4)GlcNAc(b1-4)[Fuc(a1-6)]GlcNAc
Method in brief: as §1

[9] = molecular target: Fuc(a1-2)[GalNAc(a1-3)]Gal(b1-4)GlcNAc(b1-6)GalNAc
Method in brief: as §1

[10] = molecular target: Fuc(a1-2)[GalNAc(a1-3)]Gal(b1-4)[Fuc(a1-3)]GlcNAc
Method in brief: as §1

[11] = molecular target: Fuc(a1-2)[GalNAc(a1-4)]Gal(b1-4)GlcNAc
Method in brief: as §1

[12] = molecular target: Fuc(a1-2)[GalNAc(b1-3)]Gal
Method in brief: as §1

[13] = molecular target: Fuc(a1-3)[Gal(b1-4)]GlcNAc(b1-2)Man(a1-3)[Fuc(a1-3)[Gal(b1-4)]GlcNAc(b1-2)Man(a1-6)]Man(b1-4)GlcNAc(b1-4)[Fuc(a1-6)]GlcNAc
Method in brief: as §1

Gal(a1-3)Gal(b1-3)GlcNAc = molecular target: Gal(a1-3)Gal(b1-3)GlcNAc
Method in brief: as §1

[14] = molecular target: Gal(a1-3)Gal(b1-3)GlcNAc(b1-2)Man(a1-3)[Gal(a1-3)Gal(b1-3)GlcNAc(b1-2)Man(a1-6)]Man(b1-4)GlcNAc(b1-4)GlcNAc
Method in brief: as §1

[15] = molecular target: Gal(a1-3)Gal(b1-3)GlcNAc(b1-6)GalNAc
Method in brief: as §1

[16] = molecular target: Gal(a1-3)Gal(b1-4)GlcNAc(b1-6)GalNAc
Method in brief: as §1

[17] = molecular target: Gal(b1-3)GlcNAc(b1-6)GalNAc
Method in brief: as §1

[18] = molecular target: Gal(b1-3)GlcNAc(b1-6)[Gal(b1-3)]GalNAc
Method in brief: as §1

[19] = molecular target: Gal(b1-3)[Fuc(a1-4)]GlcNAc
Method in brief: as §1

Gal6S(b1-3)GlcNAc6S = molecular target: Gal6S(b1-3)GlcNAc6S
Method in brief: as §1

GalNAc(a1-3)Gal = molecular target: GalNAc(a1-3)Gal
Method in brief: as §1

GalNAc(b1-3)Gal = molecular target: GalNAc(b1-3)Gal
Method in brief: as §1

[20] = molecular target: GalNAc(b1-3)Gal(a1-6)Gal(b1-4)Glc
Method in brief: as §1

GalNAc(b1-3)GlcNAc = molecular target: GalNAc(b1-3)GlcNAc
Method in brief: as §1

[21] = molecular target: GalNAc(b1-4)GlcNAc(b1-2)Man(a1-3)[GalNAc(b1-4)GlcNAc(b1-2)Man(a1-6)]Man(b1-4)GlcNAc(b1-4)GlcNAc
Method in brief: as §1

GalNAc6S(b1-4)GlcNAc = molecular target: GalNAc6S(b1-4)GlcNAc
Method in brief: as §1

[22] = molecular target: GlcNAc(a1-4)Gal(b1-4)GlcNAc(b1-3)Gal(b1-4)GlcNAc
Method in brief: as §1

[23] = molecular target: GlcNAc(b1-2)[GlcNAc(b1-4)]Man(a1-3)[GlcNAc(b1-4)][GlcNAc(b1-2)[GlcNAc(b1-6)]Man(a1-6)]Man(b1-4)GlcNAc(b1-4)[Fuc(a1-6)]GlcNAc
Method in brief: as §1

Kdn(a2-6)Gal(b1-4)GlcNAc = molecular target: Kdn(a2-6)Gal(b1-4)GlcNAc
Method in brief: as §1

[24] = molecular target: Man(a1-2)Man(a1-2)Man(a1-6)[Man(a1-3)]Man
Method in brief: as §1

[25] = molecular target: Man(a1-2)Man(a1-3)[Man(a1-2)Man(a1-6)]Man
Method in brief: as §1

[26] = molecular target: Man(a1-3)[Man(a1-6)]Man(a1-6)[Man(a1-3)]Man
Method in brief: as §1

[27] = molecular target: Man(a1-3)[Man(a1-6)]Man(b1-4)GlcNAc(b1-4)GlcNAc
Method in brief: as §1

[28] = molecular target: Neu5Ac(a2-3)Gal(b1-3)GlcNAc(b1-4)Gal(b1-4)Glc
Method in brief: as §1

[29] = molecular target: Neu5Ac(a2-3)Gal(b1-4)GlcNAc(b1-3)Gal(b1-4)GlcNAc(b1-3)Gal(b1-4)GlcNAc(b1-2)Man(a1-3)[Neu5Ac(a2-3)Gal(b1-4)GlcNAc(b1-3)Gal(b1-4)GlcNAc(b1-3)Gal(b1-4)GlcNAc(b1-2)Man(a1-6)]GalNAc
Method in brief: as §1

[30] = molecular target: Neu5Ac(a2-3)Gal(b1-4)GlcNAc(b1-3)[Neu5Ac(a2-3)Gal(b1-4)GlcNAc(b1-6)]GalNAc
Method in brief: as §1

[31] = molecular target: Neu5Ac(a2-6)Gal(b1-4)GlcNAc(b1-2)Man(a1-6)[Gal(b1-4)GlcNAc(b1-2)Man(a1-3)]Man(b1-4)GlcNAc(b1-4)GlcNAc
Method in brief: as §1

[32] = molecular target: Neu5Ac(a2-8)Neu5Ac(a2-8)Neu5Ac(a2-3)Gal(b1-4)Glc
Method in brief: as §1

[33] = molecular target: Neu5Gc(a2-8)Neu5Gc(a2-3)Gal(b1-4)GlcNAc(b1-3)Gal(b1-4)GlcNAc
Method in brief: as §1

B1: Cohesin-hDECTIN-1 (Homo sapiens) (protein)
chain: LDITSHHHHHHDDLDAVRIKVDTVNAKPGDTVRIPVRFSGIPSKGIANCDFVYSYDPNVLEIIEIEPGDIIVDPNPDKSFDTAVYPDRKIIVFLFAEDSGTGAYAITKDGVFATIVAKVKEGAPNGLSVIKFVEVGGFANNDLVEQKTQFFDGGVNVGDTTEPATPTTPVTTPTTTDDLDAASSSPCPPNWIIYEKSCYLFSMSLNSWDGSKRQCWQLGSNLLKIDSSNELGFIVKQVSSQPDNSFWIGLSRPQTEVPWLWEDGSTFSSNLFQIRTTATQENPSPNCVWIHVSVIYDQLCSVPSYSICEKKFM
[1]
  glycan array binding signal (z-score): 1.86
Fuc(a1-2)Gal(b1-4)Glc
  glycan array binding signal (z-score): -0.162
[2]
  glycan array binding signal (z-score): -0.382
[3]
  glycan array binding signal (z-score): 2.93
[4]
  glycan array binding signal (z-score): 0.18
[5]
  glycan array binding signal (z-score): -0.206
[6]
  glycan array binding signal (z-score): -0.435
[7]
  glycan array binding signal (z-score): -0.177
[8]
  glycan array binding signal (z-score): -0.305
[9]
  glycan array binding signal (z-score): 6.29
[10]
  glycan array binding signal (z-score): -0.149
[11]
  glycan array binding signal (z-score): 4.25
[12]
  glycan array binding signal (z-score): 4.83
[13]
  glycan array binding signal (z-score): -0.51
Gal(a1-3)Gal(b1-3)GlcNAc
  glycan array binding signal (z-score): 4.04
[14]
  glycan array binding signal (z-score): 0.993
[15]
  glycan array binding signal (z-score): 7.58
[16]
  glycan array binding signal (z-score): 5.86
[17]
  glycan array binding signal (z-score): 6.01
[18]
  glycan array binding signal (z-score): -0.299
[19]
  glycan array binding signal (z-score): -0.306
Gal6S(b1-3)GlcNAc6S
  glycan array binding signal (z-score): 1.2
GalNAc(a1-3)Gal
  glycan array binding signal (z-score): 2.65
GalNAc(b1-3)Gal
  glycan array binding signal (z-score): 5.2
[20]
  glycan array binding signal (z-score): 4.68
GalNAc(b1-3)GlcNAc
  glycan array binding signal (z-score): 3.33
[21]
  glycan array binding signal (z-score): 0.004
GalNAc6S(b1-4)GlcNAc
  glycan array binding signal (z-score): 4.98
[22]
  glycan array binding signal (z-score): -0.476
[23]
  glycan array binding signal (z-score): -0.586
Kdn(a2-6)Gal(b1-4)GlcNAc
  glycan array binding signal (z-score): -0.471
[24]
  glycan array binding signal (z-score): -0.33
[25]
  glycan array binding signal (z-score): -0.432
[26]
  glycan array binding signal (z-score): -0.272
[27]
  glycan array binding signal (z-score): -0.44
[28]
  glycan array binding signal (z-score): -0.22
[29]
  glycan array binding signal (z-score): -0.295
[30]
  glycan array binding signal (z-score): -0.163
[31]
  glycan array binding signal (z-score): -0.561
[32]
  glycan array binding signal (z-score): -0.569
[33]
  glycan array binding signal (z-score): -0.091
